From the supplement of paper PMC10849652 come the findings set out here.

About 8,800 targets were measured; listed, in parts, are those with a hit and a random draw of the rest. About 0.5% of all pairs of compound and target were hits. Unmarked numbers belong to inactive results.

Chain of UniProt O76075 (O76075 whole entry, looked up): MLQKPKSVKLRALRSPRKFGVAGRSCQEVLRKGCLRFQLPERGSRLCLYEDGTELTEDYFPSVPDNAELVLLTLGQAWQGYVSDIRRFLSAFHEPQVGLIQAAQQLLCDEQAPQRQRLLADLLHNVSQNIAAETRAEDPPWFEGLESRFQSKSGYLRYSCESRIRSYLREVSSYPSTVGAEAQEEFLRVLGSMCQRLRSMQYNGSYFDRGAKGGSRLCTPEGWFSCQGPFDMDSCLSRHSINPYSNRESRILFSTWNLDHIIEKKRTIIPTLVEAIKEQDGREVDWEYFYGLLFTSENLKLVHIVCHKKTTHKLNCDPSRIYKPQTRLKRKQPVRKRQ
Chain of UniProt Q9P003 (Q9P003 whole entry, looked up): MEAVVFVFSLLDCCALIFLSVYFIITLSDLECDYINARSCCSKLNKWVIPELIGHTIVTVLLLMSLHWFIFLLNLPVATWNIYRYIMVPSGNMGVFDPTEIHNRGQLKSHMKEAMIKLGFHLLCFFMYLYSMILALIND
Chain of UniProt Q8IVF4 (Q8IVF4 whole entry, looked up): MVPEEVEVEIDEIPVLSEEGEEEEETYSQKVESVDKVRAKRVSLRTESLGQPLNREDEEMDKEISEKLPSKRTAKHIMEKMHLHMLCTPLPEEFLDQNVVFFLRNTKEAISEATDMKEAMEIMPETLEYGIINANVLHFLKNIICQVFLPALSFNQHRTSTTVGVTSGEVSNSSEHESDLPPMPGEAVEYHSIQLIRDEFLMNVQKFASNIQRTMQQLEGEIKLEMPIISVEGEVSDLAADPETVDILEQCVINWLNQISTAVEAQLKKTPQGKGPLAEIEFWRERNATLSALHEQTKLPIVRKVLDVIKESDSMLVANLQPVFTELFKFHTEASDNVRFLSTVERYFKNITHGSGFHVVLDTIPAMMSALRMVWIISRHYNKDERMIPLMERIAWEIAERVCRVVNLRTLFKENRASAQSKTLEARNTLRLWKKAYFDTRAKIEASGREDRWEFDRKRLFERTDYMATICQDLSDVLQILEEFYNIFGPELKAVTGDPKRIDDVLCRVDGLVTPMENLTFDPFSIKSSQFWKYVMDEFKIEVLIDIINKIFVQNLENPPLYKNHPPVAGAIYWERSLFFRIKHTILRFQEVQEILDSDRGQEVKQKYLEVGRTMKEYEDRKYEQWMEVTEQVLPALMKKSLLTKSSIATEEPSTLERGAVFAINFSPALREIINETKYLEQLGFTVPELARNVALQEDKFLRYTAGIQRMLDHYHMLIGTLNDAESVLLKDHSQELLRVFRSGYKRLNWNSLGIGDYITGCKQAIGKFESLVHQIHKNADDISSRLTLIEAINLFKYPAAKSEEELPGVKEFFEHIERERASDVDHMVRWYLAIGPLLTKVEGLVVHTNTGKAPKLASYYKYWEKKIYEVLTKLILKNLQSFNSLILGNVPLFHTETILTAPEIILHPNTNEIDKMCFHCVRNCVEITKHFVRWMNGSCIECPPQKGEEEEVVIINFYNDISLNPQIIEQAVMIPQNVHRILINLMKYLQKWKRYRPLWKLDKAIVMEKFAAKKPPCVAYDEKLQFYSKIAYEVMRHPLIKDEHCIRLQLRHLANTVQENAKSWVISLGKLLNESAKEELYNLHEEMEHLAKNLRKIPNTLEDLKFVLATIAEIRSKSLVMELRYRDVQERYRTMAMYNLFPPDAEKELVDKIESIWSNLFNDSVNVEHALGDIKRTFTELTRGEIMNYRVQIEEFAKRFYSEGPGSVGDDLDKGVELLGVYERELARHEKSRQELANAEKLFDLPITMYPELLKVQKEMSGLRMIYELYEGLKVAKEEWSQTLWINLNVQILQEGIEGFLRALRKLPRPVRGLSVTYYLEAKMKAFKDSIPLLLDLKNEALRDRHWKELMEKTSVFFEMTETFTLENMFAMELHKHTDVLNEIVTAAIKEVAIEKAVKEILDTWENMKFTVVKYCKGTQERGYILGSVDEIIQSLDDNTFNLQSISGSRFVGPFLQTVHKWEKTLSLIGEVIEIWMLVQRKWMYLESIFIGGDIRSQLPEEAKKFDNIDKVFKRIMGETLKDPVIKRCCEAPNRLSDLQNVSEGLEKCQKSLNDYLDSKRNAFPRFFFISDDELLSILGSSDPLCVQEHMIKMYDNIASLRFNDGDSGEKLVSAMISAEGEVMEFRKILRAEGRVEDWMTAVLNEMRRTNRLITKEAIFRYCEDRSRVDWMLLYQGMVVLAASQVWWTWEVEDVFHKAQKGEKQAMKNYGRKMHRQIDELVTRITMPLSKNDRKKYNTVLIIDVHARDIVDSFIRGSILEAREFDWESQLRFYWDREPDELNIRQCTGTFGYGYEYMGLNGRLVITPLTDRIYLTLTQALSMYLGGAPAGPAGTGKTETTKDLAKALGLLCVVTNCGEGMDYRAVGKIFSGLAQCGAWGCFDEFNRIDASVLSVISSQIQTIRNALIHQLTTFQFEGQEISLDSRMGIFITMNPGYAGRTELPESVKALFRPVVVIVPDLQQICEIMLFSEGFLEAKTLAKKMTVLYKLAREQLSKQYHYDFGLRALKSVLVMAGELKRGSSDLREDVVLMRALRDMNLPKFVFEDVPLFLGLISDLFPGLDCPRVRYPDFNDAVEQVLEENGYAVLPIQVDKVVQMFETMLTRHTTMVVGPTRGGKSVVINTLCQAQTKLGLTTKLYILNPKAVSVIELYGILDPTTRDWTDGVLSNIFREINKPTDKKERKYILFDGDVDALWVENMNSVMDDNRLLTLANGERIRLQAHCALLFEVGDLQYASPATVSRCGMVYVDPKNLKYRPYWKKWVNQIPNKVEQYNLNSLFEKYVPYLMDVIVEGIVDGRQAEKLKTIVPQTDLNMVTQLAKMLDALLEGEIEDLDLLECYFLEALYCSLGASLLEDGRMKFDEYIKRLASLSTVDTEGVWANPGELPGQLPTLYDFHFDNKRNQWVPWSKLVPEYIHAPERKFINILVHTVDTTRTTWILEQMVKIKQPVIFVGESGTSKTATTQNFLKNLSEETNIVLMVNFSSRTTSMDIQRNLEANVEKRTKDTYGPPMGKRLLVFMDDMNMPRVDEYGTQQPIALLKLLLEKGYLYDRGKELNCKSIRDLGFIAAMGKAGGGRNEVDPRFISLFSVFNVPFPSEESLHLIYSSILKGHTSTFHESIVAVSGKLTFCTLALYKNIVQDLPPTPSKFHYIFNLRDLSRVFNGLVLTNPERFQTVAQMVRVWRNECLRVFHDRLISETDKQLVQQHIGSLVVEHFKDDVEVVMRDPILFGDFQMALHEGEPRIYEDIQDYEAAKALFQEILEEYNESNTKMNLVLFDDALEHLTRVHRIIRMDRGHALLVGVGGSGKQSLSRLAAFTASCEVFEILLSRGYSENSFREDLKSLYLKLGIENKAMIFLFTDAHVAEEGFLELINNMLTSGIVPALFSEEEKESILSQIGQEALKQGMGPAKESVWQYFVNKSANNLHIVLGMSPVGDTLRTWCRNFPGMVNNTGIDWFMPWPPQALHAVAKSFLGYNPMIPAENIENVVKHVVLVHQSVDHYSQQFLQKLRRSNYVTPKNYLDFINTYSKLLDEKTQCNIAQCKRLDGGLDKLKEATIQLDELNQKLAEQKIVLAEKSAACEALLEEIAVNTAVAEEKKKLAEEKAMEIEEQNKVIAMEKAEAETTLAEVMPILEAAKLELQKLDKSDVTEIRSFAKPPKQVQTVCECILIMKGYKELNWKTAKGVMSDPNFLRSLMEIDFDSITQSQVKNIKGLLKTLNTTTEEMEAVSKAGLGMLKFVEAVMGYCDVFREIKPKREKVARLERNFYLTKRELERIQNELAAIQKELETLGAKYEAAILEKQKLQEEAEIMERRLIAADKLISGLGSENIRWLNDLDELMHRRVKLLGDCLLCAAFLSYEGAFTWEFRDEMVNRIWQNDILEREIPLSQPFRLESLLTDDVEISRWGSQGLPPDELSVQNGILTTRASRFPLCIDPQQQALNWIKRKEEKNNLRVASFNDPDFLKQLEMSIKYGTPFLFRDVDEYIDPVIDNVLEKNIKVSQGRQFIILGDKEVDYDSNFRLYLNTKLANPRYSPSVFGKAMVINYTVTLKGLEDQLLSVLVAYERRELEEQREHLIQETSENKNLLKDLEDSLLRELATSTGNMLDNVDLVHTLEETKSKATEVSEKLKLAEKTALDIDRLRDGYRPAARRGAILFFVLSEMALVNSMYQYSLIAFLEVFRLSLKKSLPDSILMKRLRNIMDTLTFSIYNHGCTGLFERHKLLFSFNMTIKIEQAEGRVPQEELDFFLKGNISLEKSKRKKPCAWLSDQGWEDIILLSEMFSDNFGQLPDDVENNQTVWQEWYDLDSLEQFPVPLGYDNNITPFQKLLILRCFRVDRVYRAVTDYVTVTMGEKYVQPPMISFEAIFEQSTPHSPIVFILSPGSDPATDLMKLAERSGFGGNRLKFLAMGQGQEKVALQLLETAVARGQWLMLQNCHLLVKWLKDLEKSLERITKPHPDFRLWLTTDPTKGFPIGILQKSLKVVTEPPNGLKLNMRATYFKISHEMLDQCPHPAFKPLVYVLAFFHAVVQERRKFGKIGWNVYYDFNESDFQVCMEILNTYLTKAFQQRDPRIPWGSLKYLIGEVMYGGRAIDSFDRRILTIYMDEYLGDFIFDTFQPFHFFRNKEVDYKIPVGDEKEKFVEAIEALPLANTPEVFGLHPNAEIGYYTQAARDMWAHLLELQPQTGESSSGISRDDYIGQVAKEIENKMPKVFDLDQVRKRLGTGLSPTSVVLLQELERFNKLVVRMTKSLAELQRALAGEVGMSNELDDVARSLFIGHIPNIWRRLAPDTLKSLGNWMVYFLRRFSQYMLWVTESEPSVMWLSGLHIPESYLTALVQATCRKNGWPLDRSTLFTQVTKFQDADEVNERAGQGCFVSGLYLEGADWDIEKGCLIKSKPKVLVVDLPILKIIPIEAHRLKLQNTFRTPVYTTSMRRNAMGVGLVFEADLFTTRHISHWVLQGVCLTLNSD

Compound in this test: C/C(=N\NC(=O)C1=CC(=CC=C1)S(=O)(=O)N2CCOCC2)/C3=C(C=CC(=C3)Cl)O
Description: log2 fold change, soluble protein after heating vs DMSO (PISA); higher = thermal stabilisation; K562 lysate, 10 uM; active = over 0.2 and 3.5 SD of the protein, either way, in both replicates (recomputed). The essentials:
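Soluble protein was defined as the supernatant remaining after 21,000xg for 90 min, following pooling of heated aliquots and adjustment to 0.5% NP-40 at 4°C. Before that, crude K562 extract at 1 mg/mL protein in PBS pH 7.4 with 1 mM MgCl2 was treated with 10 μM compound for 30 min and heated for 3 min across 48°C-58°C. Quantification used TMTpro 16plex LC-MS/MS with channel sums equalised, and values are log-two fold changes in thermal stability relative to solvent controls from duplicates.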
Consider DLGAP5 (UniProt Q15398), for which the log2 fold change was 0.023.

With DCTN1 (UniProt Q14203), the log2 fold change was -0.001.

Take DOCK10 (UniProt Q96BY6): the log2 fold change is -0.191.

Turning to DFFB (UniProt O76075), the log2 fold change is 0.062.

With CWC22 (UniProt Q9HCG8), the log2 fold change is 0.006.

Consider CHMP4A isoform 2 (UniProt Q9BY43), for which the log2 fold change is 0.008.

For DDX54 isoform 2 (UniProt Q8TDD1), the log2 fold change was -0.36.

For the target DLG3 isoform 2 (UniProt Q92796), the log2 fold change is -0.085.

For the target COG3 (UniProt Q96JB2), the log2 fold change is 0.053.

CMPK2 (UniProt Q5EBM0): the log2 fold change is 0.07.

In the case of CNOT6L (UniProt Q96LI5), the log2 fold change was 0.

CSK (UniProt P41240): the log2 fold change is -0.025.

CYP24A1 (UniProt Q07973): the log2 fold change is 0.058.

Take DAZAP1 (UniProt Q96EP5): the log2 fold change is 0.008.

Consider CNIH4 (UniProt Q9P003), for which the log2 fold change was -0.139.

Consider DNM2 (UniProt P50570), for which the log2 fold change was -0.009.

Take CMIP (UniProt Q8IY22): the log2 fold change was 0.05.

Turning to COQ9 (UniProt O75208), the log2 fold change is -0.075.

With CNOT2 (UniProt Q9NZN8), the log2 fold change is 0.013.

For DOCK8 (UniProt Q8NF50), the log2 fold change is -0.073.

As to CSNK2B (UniProt P67870), the log2 fold change is -0.107.

For CPT1A (UniProt P50416), the log2 fold change was -0.034.

On to DNAH10 (UniProt Q8IVF4), for which the log2 fold change was 0.047.
